Assay results taken from PubChem BioAssay AID720690 (Broad Institute, 2013).
Measured potencies and affinities stand elsewhere. A number with no mark means an inactive call.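 Rule for the calls: active = every repeat run showing a signal drop whose fitted half-maximal concentration is at most twice the top tested concentration; inconclusive = repeat runs disagree, or flat partial drop, or poor fit; inactive = the rest.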

Assay: general mammalian cell viability loss – activator set, cherry-pick, cytotoxicity control for miR-122 modulator project, dose response (AID 720690);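 note: 0% = neutral control wells and -100% = MG132 cytotoxic control wells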
Conditions: HEK293T viability, CellTiter-Glo luminescence, 48 h; series mostly up to 26 µM; activity change, negative = cytotoxicity: at the top concentration

Structure (SMILES)	activity change, negative = cytotoxicity
CCS(=O)(=O)Nc1ccc2c(c1)C(=O)N(C)[C@H]1CC[C@H](CC(=O)NCCCN3CCOCC3)O[C@H]1CO2	-2.75%
Cc1nn(C)cc1NC(=O)C[C@@H]1CC[C@H]2[C@@H](COc3ccc(NC(=O)Nc4cccc(Cl)c4)cc3C(=O)N2C)O1	3.14%
COCC(=O)N(C)C[C@H]1Oc2cc(-c3ccc(C#N)cc3)ccc2S(=O)(=O)N([C@H](C)CO)C[C@H]1C	12.3%
CNC(=O)C[C@H]1CC[C@@H]2[C@H](COc3ccc(NC(=O)C(C)C)cc3C(=O)N2C)O1	-17.7% [at 23.5 µM]
CC(=O)N(C[C@@H]1N[C@@H](CO)[C@H]1c1ccc(-c2ccccc2)cc1)C(C)C	-5.09%
CCCNC(=O)C[C@H]1CC[C@@H]2[C@@H](COc3ccc(NC(=O)c4ccc5c(c4)OCO5)cc3C(=O)N2C)O1	-16.7% [at 23.5 µM]
Cc1cc(C(C)(C)C)cc(S(=O)(=O)NCCc2ccncc2)c1C	3.39%
C/C=C/c1ccc([C@@H]2[C@@H](CO)N(S(C)(=O)=O)[C@H]2CN(C)C(=O)CC)cc1	-8.55%
COCCN(C[C@@H]1[C@@H](c2ccccc2)[C@H](CO)N1C(=O)C1CCC1)C(C)=O	5.88%
CCNC(=O)Nc1ccc2c(c1)C(=O)N(C)[C@H]1CC[C@H](CC(=O)NCCN3CCCC3)O[C@@H]1CO2	-0.303%
CNC[C@@H]1Oc2cc(C#CC3CCCC3)ccc2S(=O)(=O)N([C@@H](C)CO)C[C@@H]1C	-32.4%
Cc1cccc(NC(=O)C[C@H]2CC[C@H]3[C@@H](COc4ccc(NC(=O)NC(C)C)cc4C(=O)N3C)O2)c1	9.81%
C[C@@H]1CN([C@@H](C)CO)S(=O)(=O)c2ccc(-c3ccccc3)cc2O[C@@H]1CN(C)C(=O)c1ccc2c(c1)OCO2	-29.4%
